Measured values published in PubChem BioAssay AID624054 (National Center for Advancing Translational Sciences (NCATS), 2012).
Activity calls are given as the source filed them.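 Rule for the calls: active = IC50 at or below 10 µM; inconclusive = IC50 above 10 µM but below 20 µM; inactive = IC50 of 20 µM or more.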

What follows are molecules tested against Neuropeptide S receptor (Homo sapiens) (UniProt Q6W5P4) (assay: Robust Characterization of cAMP Signal Transduction for Antagonists of the Neuropeptide S Receptor: SAR). Settings: CHO-NPSR cells, NPS-stimulated cAMP, TR-FRET.
Chain of Neuropeptide S receptor (Homo sapiens) (Q6W5P4 whole entry, looked up): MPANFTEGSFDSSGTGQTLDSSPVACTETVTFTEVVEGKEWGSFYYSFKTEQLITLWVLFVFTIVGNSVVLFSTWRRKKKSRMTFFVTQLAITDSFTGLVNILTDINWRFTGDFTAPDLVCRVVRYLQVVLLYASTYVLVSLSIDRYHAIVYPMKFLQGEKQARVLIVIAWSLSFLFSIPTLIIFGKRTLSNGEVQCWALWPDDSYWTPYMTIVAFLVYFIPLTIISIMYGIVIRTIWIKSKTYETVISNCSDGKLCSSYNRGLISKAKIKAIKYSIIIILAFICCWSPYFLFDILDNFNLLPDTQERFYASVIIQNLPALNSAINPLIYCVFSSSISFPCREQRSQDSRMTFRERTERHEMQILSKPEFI
Excerpt: Neuropeptide S receptor (NPSR), previously known as GPR154, is a recently de-orphanized G protein coupled receptor. Its endogenous ligand is the 20 amino acids peptide Neuropeptide S (NPS). […] NPS and its receptor are found in various tissues. Specifically they are highly expressed in brain areas that have been implicated in modulation of arousal, stress and anxiety. Central administration of NPS in mice produces an unusual profile of activity by inducing wakefulness and arousal, while at the same time suppressing anxiety. Therefore, NPSR may represent a novel drug target for the treatment of sleep and anxiety disorders. To identify NPSR antagonists, we developed a cell-based cAMP assay. NPS can stimulate the production of cAMP in Chinese hamster ovary cells stably expressing NPS receptor. This change in intracellular cAMP level can be detected by a homogeneous LANCE cAMP assay based on the TR-FRET (time resolved fluorescence resonance energy transfer) between a europium-labeled cAMP tracer complex and a cAMP-specific antibody labeled with Alexa Fluor 647. The europium-labeled cAMP tracer complex is formed by the tight interaction between Biotin-cAMP (b-cAMP) and streptavidin labeled with Europium-W8044 chelate (Eu-SA). Light pulse at 320 nm excites the europium of the cAMP tracer and the energy emitted is transferred to the Alexa molecule bound to the cAMP antibody, generating a TR-FRET signal at 665 nm. Residual energy from the europium will produce a light at 620 nm. The native unlabeled cAMP from cell lysates competes with the europium-cAMP tracer for antibody binding and reversely reduces the emission signal of Alexa by interrupting FRET between the two labeled molecules. Both emission signals from the FRET donor (620 nm) and the acceptor (665 nm) can be detected by a plate reader in the TRF mode. Expression of result in fluorescence ratio (665 nm/620 nm) helps to normalize differences due to cell density and reagent dispensing. This assay was successfully optimized to a 1536-well plate format. Select compounds from the primary screen (AID 1461) were chosen for confirmation based on potency, efficacy, SAR, and activity across other assays in PubChem and at NCGC. Other compounds are analogs of active compounds from the primary screen. […]
A Chinese hamster ovary (CHO) cell line stably expressing the NPS receptor (CHO-NPSR) was obtained from Dr. Heilig lab at NIAAA and maintained in F-12 Kaighn's media (Invitrogen, Carlsbad, CA, 21127) supplemented with 10 % FBS, 100 units/ml penicillin, 100 ug/ml streptomycin and 250 ug/ml geneticin at 37C, 5% CO2 in a humidified atmosphere. […] IC50 values were determined from concentration-response data modeled with the standard Hill equation. […]

IC50, active:
Cc1c(P(=S)(c2ccccc2)c2ccccc2)[n+]2ccccc2n1C/C=C/c1ccccc1 22.1 nM
CCC(C)(CCN1CCOCC1)N(Cc1cc2ccccc2n(C)c1=O)C(=O)C1CCCCC1 (centres undefined) 17.6 nM
COc1ccc(C2c3c(ncn(CCN4CCOCC4)c3=N)Oc3ccc4ccccc4c32)cc1OC (centres undefined) 296 nM
O=C1OC(c2ccccc2)(c2ccccc2)N2CCN(C(=O)NCc3ccc(F)cc3)CC12 (centres undefined) 208 nM
